Square brackets hold non-standard residues; d marks the D form. Peptide text beside a SMILES is read from it. Orn = NCCC[C@H](N)C(=O)O

This assay can be described thus: qHTS profiling of inhibitors of Plasmodium falciparum (DD2) proliferation (acoustic dispense). The note with it: P. falciparum Dd2 in erythrocytes, SYBR Green DNA, 72 h; at 49.8 µM (top of the series) unless noted. An excerpt: Plasmodium falciparum is a virulent malarial parasite that kills 1-2 million people worldwide each year. Transmitted by mosquitoes, the sporozoite form of the parasite enters the blood stream to infect hepatocytes, where they become merozoites that infect red blood cells (erythrocytes). Within erythrocytes, merozoites begin a […] cycle of growth and division, after which the parasite is released to infect new red blood cells. Gametocytes, which form within erythrocytes as well, circulate in the bloodstream and are ingested by the mosquito, thereby completing the life cycle. To profile malarial isolates for differential chemical responses and to identify inhibitors of malarial growth, an assay that measures P. falciparum growth and replication within erythrocytes was employed. This assay uses a DNA binding fluorescent dye (SYBR Green) to detect parasite DNA following cell lysis. Because mature erythrocytes lack DNA, only Plasmodium-derived DNA is detected.
The SYBR Green viability assay was adapted from a method described previously (Plouffe et al., 2008). For screening 3 ul culture medium was dispensed into 1536 well black clear bottom plates (Aurora Biotechnologies) using a Multidrop Combi (Thermo Fisher Scientific Inc.), 23 nL of compounds in DMSO were added by an acoustic dispenser (EDC Biosystems), and 5 ul of erythrocytes infected with P. falciparum (0.3% parasitemia, 2.5% hematocrit final concentration) were added. The plates were incubated at 37 C in a humidified incubator in 5% CO2 for 72 h, and 2 ul lysis buffer (20 mM Tris HCl, 10 mM EDTA, 0.16% saponin, 1.6% triton X, 10X SYBR Green I supplied as 10,000X […] by Invitrogen) was added to each well. The plates were mixed for 25 sec with gentle shaking and incubated overnight at room temperature in the dark. The following morning, fluorescence intensity at 485(14) nm excitation and 535(25) nm emission wavelengths was measured on an EnVision (Perkin Elmer) plate reader. Plate reads were normalized relative to the control inhibitor (0.29 uM artemisinin) and vehicle (DMSO) wells present on each plate and then corrected by an algorithm using vehicle-only control plates at the beginning and end of the compound plate stack.
On the technique in general: Quantitative high-throughput screening tests each substance at several concentrations.
In the case of `CC(C)C[C@@H]1NC(=O)[C@H](CCCN)NC(=O)[C@H](C(C)C)NC(=O)[C@@H]2CCCN2C(=O)[C@@H](Cc2ccccc2)NC(=O)[C@H](CC(C)C)NC(=O)[C@H](CCCN)NC(=O)[C@H](C(C)C)NC(=O)[C@@H]2CCCN2C(=O)[C@@H](Cc2ccccc2)NC1=O` (cyclo(V[Orn]L[dF]PV[Orn]L[dF]P)), the parasite growth, lower = inhibition was determined as 0.52%. The figure for `O=C1c2c(O)ccc(O)c2C(=O)c2c(NCCNCCO)ccc(NCCNCCO)c21` is -3.56%. As for `CC[C@H]1OC(=O)[C@H](C)C(=O)[C@H](C)[C@@H](O[C@H]2O[C@H](C)C[C@H](N(C)C)[C@@H]2O)[C@](C)(OC)C[C@@H](C)C(=O)[C@H](C)[C@H]2N(CCCCn3cnc(-c4cccnc4)c3)C(=O)O[C@]12C`, the parasite growth, lower = inhibition came to 4.52%. In the case of `COc1cc2nc(N3CCCN(C)CC3)nc(NC3CCN(Cc4ccccc4)CC3)c2cc1OC`, the parasite growth, lower = inhibition is -0.574%. For `CN(Cc1cnc2nc(N)nc(N)c2n1)c1ccc(C(=O)N[C@@H](CCC(=O)O)C(=O)O)cc1` the value was -0.378%; for `CCC(C=C[C@@H]1OC(=O)C=C[C@H]1C)=C[C@H](C)CC=CC(C)=C[C@@H](C)C(=O)[C@@H](C)[C@H](O)[C@@H](C)CC(C)=CC(=O)O`, 97.6% [at 1.88 µM]. The figure for `Cn1cnc(=N)c2[nH]cnc21` is 0.26%. For `CCc1nc(N)nc(N)c1-c1ccc(Cl)cc1` the value was 79.6%; for `CCN(CC)CCNC(=O)c1c(C)[nH]c(C=C2C(=O)Nc3ccc(F)cc32)c1C`, -0.534% [at 100 µM].

With `COc1cc2c(Oc3ccc(NC(=O)C4(C(=O)Nc5ccc(F)cc5)CC4)cc3F)ccnc2cc1OCCCN1CCOCC1`, the parasite growth, lower = inhibition stood at 0.0003%.

For the molecule `CC(Sc1nc2ccccc2[nH]1)C(=O)NN=Cc1cc(Br)ccc1O` (stereo not given), the parasite growth, lower = inhibition came to 99.5% [at 4.15 µM]. Consider `COc1cc(NCc2ccc3nc(N)nc(N)c3c2C)cc(OC)c1OC`, for which the parasite growth, lower = inhibition is -1.45%. The figure for `O=C(Nc1cn[nH]c1-c1nc2ccc(CN3CCOCC3)cc2[nH]1)NC1CC1` is 0.452%; for `CCN(CC)CCCC(C)Nc1ccnc2cc(Cl)ccc12` (stereo not given) it is -0.356%.

Take `Cn1c(=O)c(-c2c(Cl)cccc2Cl)cc2cnc(Nc3cccc(C(=O)O)c3)nc21`: the parasite growth, lower = inhibition was -0.0499%. For `CN[C@@H](C)C(=O)N[C@H]1CCCC[C@H]2CC[C@@H](C(=O)N[C@@H](c3ccccc3)c3cn(CCCCc4ccc(CCCCn5cc([C@@H](NC(=O)[C@@H]6CC[C@@H]7CCCC[C@H](NC(=O)[C@H](C)NC)C(=O)N76)c6ccccc6)nn5)cc4)nn3)N2C1=O` the value was 0.728%; for `O=C1c2ccccc2-[n+]2ccc3c([nH]c4ccccc43)c21`, 2.4%. The figure for `CCC(=O)N1CCN(c2ccc(-n3c(=O)ccc4cnc5ccc(-c6cnc7ccccc7c6)cc5c43)cc2C(F)(F)F)CC1` is 3.68%. As to `CN(C)c1ccc(C(=C2C=CC(=[N+](C)C)C=C2)c2ccc(N(C)C)cc2)cc1`, the parasite growth, lower = inhibition was 96.3%. For `COc1cc(C)c2c(Oc3cccc(C(F)(F)F)c3)c(OC)cc(NCCCC(C)N)c2n1` (stereo not given) the value was -0.465%. Take `C[C@H]1Cc2c([nH]c3cc(Cl)c(F)cc23)[C@@]2(N1)C(=O)Nc1ccc(Cl)cc12`: the parasite growth, lower = inhibition was -0.794%. Regarding `Nc1ccc(-c2ccc3ncc4ccc(=O)n(-c5cccc(C(F)(F)F)c5)c4c3c2)cn1`, the parasite growth, lower = inhibition was -0.538%.

Take `CN(C)c1ccc2nc3ccc(=[N+](C)C)cc-3sc2c1`: the parasite growth, lower = inhibition is 11.8%. For `CC(C)N=C(N)N=C(N)Nc1ccc(Cl)cc1` the value was -0.338%; for `CCN(CC)Cc1cc(Nc2ccnc3cc(Cl)ccc23)ccc1O`, 0.736% [at 23.2 µM]. The figure for `C[C@@H]1CCC2[C@@H](C)[C@@H](O)O[C@@H]3O[C@@]4(C)CC[C@@H]1[C@@]23OO4` (stereo not given in full) is -0.395%; for `O=C(Nc1ccc([N+](=O)[O-])cc1Cl)c1cc(Cl)ccc1O` it is 87.9%; for `C1CCC(C(CC2CCCCN2)C2CCCCC2)CC1` (stereo not given) it is 0.0319%. For `Nc1cccc(-c2csc(NC(=O)CCCCCCC(=O)NO)n2)c1` the value was -0.461%; for `CC[C@]1(O)C[C@H]2CN(CCC3=c4ccccc4=N[C]3[C@@](C(=O)OC)(c3cc4c(cc3OC)N(C)[C@H]3[C@@](O)(C(N)=O)[C@H](O)[C@]5(CC)C=CCN6CC[C@]43[C@@H]65)C2)C1`, 3.44%. On to `CN(C(=O)OC(C)(C)C)[C@@H](Cc1ccc(O[S+](=O)([O-])c2cccc3cnccc23)cc1)C(=O)N1CCN(C(=O)OCc2ccccc2)CC1`, for which the parasite growth, lower = inhibition is -0.325%. The figure for `C[C@H]1[C@@H](OC(=O)CCC(=O)O)O[C@@H]2O[C@@]3(C)CC[C@@H]4[C@H](C)CC[C@@H]1[C@@]24OO3` is -0.775%; for `Cc1nc2c(C#N)cccc2n1-c1ccc(C(=O)NC2CC2)s1` it is 2.19%; for `CO[C@H]1C=CO[C@@]2(C)Oc3c(C)c(O)c4c(O)c(c(C=NN5CCN(C)CC5)c(O)c4c3C2=O)NC(=O)C(C)=CC=C[C@H](C)[C@H](O)[C@@H](C)[C@@H](O)[C@@H](C)[C@H](OC(C)=O)[C@H]1C` it is -0.189% [at 16.5 µM]. For `C=CCNc1c(O)cc2c(O)c1C[C@@H](C)C[C@H](OC)[C@@H](O)[C@@H](C)C=C(C)[C@H](OC(N)=O)[C@@H](OC)C=CC=C(C)C(=O)N2` the value was -0.701%; for `CC1(CN2CCC(n3c(=O)[nH]c4ccccc43)CC2)OCc2ccccc2-n2cccc21` (stereo not given), 12.6%. For `Cc1ccc([N+](=O)[O-])cc1S(=O)(=O)N(C)N=Cc1cnc2ccc(Br)cn12` the value was 6.06%; for `c1cncc(CN2CCC(n3ncc4c(N5CCOCC5)nc(-c5ccc6[nH]ccc6c5)nc43)CC2)c1`, 0.462%. With `COc1ccc(-c2nc(N3CCOCC3)c3sc(CN(C)c4ncc(C(=O)NO)cn4)cc3n2)cn1`, the parasite growth, lower = inhibition stood at 0.651%.

Turning to `CC[C@H]1OC(=O)[C@H](C)[C@@H](O[C@H]2C[C@@](C)(OC)[C@@H](O)[C@H](C)O2)[C@H](C)[C@@H](O[C@@H]2O[C@H](C)C[C@H](N(C)C)[C@@H]2O)[C@](C)(O)C[C@@H](C)CN(C)[C@H](C)[C@@H](O)[C@]1(C)O`, the parasite growth, lower = inhibition came to 9.84%.
